Structures are written as SMILES. Screen size: about 69,000 compounds; about 8,600 (12%) showed an effect of 50% or more. This is one part of a sample in which strong results are shown more often than they occur.

The test system of the test is Plasmodium berghei. The experiment in a line: Screen against P. berghei liver stage (PbLuc), transformed with Luciferase, at 10uM. Format: functional, HepG2. The following applies: tested at 10 uM.
Turning to `CCC[C@H]1CN(Cc2ccc(N(C)C)nc2)C[C@@H]1NC(=O)CSC`, the INHIBITION is listed as 33.1%. Then `CC(C)c1nnc2n1CCN(Cc1ccc3c(c1)OCCO3)C2`, with -41.4%; and `CNC(=O)C1(CCCc2ccccn2)CCN1Cc1coc(C)n1` (stereo unspecified), with 9.05%; and `Cc1ccnc(C2(C)CCCN2C(=O)c2cnccn2)n1` (stereo unspecified), with 6.32%. Then `Cc1cc(C)n(-c2ccc(CNCc3ccc(OC(C)C)cc3)cn2)n1`, with 53.5%; and `C[S+]([O-])CCNC(=O)N1CCN(c2cc(F)ccc2F)CC1` (stereo unspecified), with 0.348%. As to `O=C1c2cccnc2OC(CN2CCOCC2)CN1CC1CC1` (stereo unspecified), the INHIBITION is 24.5%. On to `O=C(c1cnccn1)N1CCOC2(CCN(Cc3ccsc3)CC2)C1`, for which the INHIBITION is listed as 13.7%.

Consider `Fc1ccccc1Cc1noc(CN2CCC(C3CCCCC3)C2)n1` (stereo unspecified), for which the INHIBITION is given as 49.9%.

For the molecule `c1ccc(-c2cccc(N3CCC(NCCc4cscn4)CC3)c2)cc1`, the INHIBITION is 69.9%.

`CC(C)COC1CC2(CCN(C(=O)Cc3ccccn3)CC2)C1`: the INHIBITION stood at 64.7%.

On to `Cc1cnc(N2CCOCC3(CCN(c4ccccn4)C3)C2)nc1` (stereo unspecified), for which the INHIBITION stood at 34.4%. Regarding `CCN(Cc1noc(CC(C)C)n1)Cc1ccccc1Cl`, the INHIBITION was 50.8%. Regarding `CC(c1nc(C2CC2)no1)N1CCN(CC(=O)N2CCOCC2)CC1` (stereo unspecified), the INHIBITION turned out to be 10.7%. The value for `CC(=O)c1ccc(N2CCCC(CO)(Cc3ccccc3C)C2)nc1` (stereo unspecified) was 75.6%; that for `CCc1nc(N2CCC3(CC2)CC(=O)N(Cc2ccc(Cl)cc2)C3)no1` was -88.1%; that for `CN(Cc1ccc2c(c1)OCO2)C(=O)c1ccc(C2CCCNC2)cc1` (stereo unspecified) was -26.5%. As to `CN(CCN1CCOCC1)C(=O)CCc1cccc(Cl)c1`, the INHIBITION is -3.16%. Then `Cc1ccc(CC(=O)N2CCCC(c3nccs3)C2)cn1` (stereo unspecified), with 3.4%. Turning to `CC[C@@]1(O)CCN(C(=O)c2ccc(-n3cnnc3)cc2)C[C@H]1O`, the INHIBITION is reported as 20.6%. Then `CC(C)CNC(=O)NC(=O)CNc1ccccc1SCC(C)C#N` (stereo unspecified), with -7.9%; and `COCC1CC2(CCN(Cc3ccccn3)CC2)CN1C(C)C` (stereo unspecified), with -2.27%. Turning to `O=c1c2ccccc2cnn1Cc1cncn1C1CC1`, the INHIBITION is 0.33%. The value for `Cn1cc(CN2CCc3c(nc(-c4ccccn4)[nH]c3=O)C2)cn1` was 26.7%. Consider `Cc1cc(C)nc(N2CCC(C(=O)Nc3ncc[nH]3)CC2)n1`, for which the INHIBITION was 47.9%. `NC(=O)CS(=O)(=O)Cc1csc(-c2ccccc2)n1`: the INHIBITION is 46.6%. Turning to `COc1ccc(CN(C)c2nc3c(cnn3C)c(=O)[nH]2)c(OC)c1`, the INHIBITION was found to be 73.8%. Then `O=C(NCC1CC1)[C@@H]1CCO[C@@H]2CCN(Cc3ccco3)C[C@H]21`, with -22.8%; and `Cc1ccc(C(=O)Nc2ccc(N3CCCC3)cn2)cc1F`, with -6.12%.

Turning to `c1cncc(COCc2nnc3n2CCN(Cc2cccs2)C3)c1`, the INHIBITION is reported as -8.94%.

In the case of `Cc1cc(C(=O)N2CCCN(c3nccs3)CC2)c(C)n1C(C)C`, the INHIBITION is reported as -26.3%.

Values taken from ChEMBL document CHEMBL4513216, “Probing the Open Global Health Chemical Diversity Library for Multistage-Active Starting Points for Next-Generation Antimalarials” (ACS Infect Dis, 2020).
